# Measurements reported in publication PMC4336329 (PLoS ONE, 2015).
# Hit rate of the full screen: of about 310,000 compounds, about 14,000 (4.5%) showed an effect of 50% or more. The effect is printed as a negative number. The full list was thinned out, with strong results kept by preference.
# Molecular target: human ether-à-go-go-related gene (hERG) potassium channel (human, UniProt Q12809)
# Assay: primary screen, population patch clamp on CHO cells stably expressing hERG; higher = less effect of the substance
# 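Note: peak tail current of the secondary pulse compared with the same well before compound.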
# human ether-à-go-go-related gene (hERG) potassium channel, sequence (Q12809 whole entry, looked up): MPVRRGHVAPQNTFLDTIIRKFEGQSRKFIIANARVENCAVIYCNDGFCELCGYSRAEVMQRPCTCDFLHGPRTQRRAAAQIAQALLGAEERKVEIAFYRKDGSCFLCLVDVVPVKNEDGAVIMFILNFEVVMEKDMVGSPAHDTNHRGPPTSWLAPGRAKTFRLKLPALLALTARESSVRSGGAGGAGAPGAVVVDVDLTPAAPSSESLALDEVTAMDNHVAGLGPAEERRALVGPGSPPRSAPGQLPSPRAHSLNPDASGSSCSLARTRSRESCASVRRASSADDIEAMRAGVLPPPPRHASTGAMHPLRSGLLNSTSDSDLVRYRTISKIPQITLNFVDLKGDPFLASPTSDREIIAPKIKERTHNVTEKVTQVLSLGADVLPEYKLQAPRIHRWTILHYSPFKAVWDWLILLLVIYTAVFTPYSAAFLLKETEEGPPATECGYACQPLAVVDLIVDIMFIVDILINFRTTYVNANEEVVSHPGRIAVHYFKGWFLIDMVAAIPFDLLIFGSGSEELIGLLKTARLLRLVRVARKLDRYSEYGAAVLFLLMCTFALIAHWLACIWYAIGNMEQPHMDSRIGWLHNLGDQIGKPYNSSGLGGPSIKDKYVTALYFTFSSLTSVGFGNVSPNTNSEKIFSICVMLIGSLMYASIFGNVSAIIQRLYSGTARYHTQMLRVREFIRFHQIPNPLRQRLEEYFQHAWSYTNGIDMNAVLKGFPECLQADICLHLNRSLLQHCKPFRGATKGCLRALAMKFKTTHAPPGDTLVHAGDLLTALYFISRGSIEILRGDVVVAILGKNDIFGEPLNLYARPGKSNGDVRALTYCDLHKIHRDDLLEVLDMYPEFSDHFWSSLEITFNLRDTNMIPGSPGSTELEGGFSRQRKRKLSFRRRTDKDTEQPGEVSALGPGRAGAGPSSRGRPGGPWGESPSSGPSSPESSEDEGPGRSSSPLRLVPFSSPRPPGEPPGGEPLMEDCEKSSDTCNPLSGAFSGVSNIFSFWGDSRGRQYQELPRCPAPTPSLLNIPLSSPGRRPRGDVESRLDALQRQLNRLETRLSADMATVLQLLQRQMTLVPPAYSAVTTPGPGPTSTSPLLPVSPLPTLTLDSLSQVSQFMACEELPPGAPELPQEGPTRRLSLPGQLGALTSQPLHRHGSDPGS
row,Structure (SMILES),"hERG current change (%, negative = inhibition) at 10uM [%]"
1,COc1ccc(N(CC(=O)NCCSCc2ccco2)S(=O)(=O)c2ccccc2)cc1,-9.08
2,N/C(=N/[N+](=O)[O-])N1CCN(C(=O)Oc2ccc([N+](=O)[O-])cc2)CC1,-36.5
3,COc1ccc(/C=N/N=C/c2ccc(OC)c(O)c2)cc1O,23.2
4,O=C(Nc1ccccc1C(=O)Nc1ccccc1C(=O)O)c1ccccc1,20.5
5,O=C(Nc1c2c(nn1-c1ccc(F)cc1)CS(=O)C2)C12CC3CC(CC(C3)C1)C2 (stereo not drawn),16.7
6,CC(=O)n1cc([C@H]2C=C(C(=O)N3CCOCC3)O[C@@H](OCCCCO)C2)c2ccccc21,-17.1
7,Cc1ccc(-n2c(Cc3noc4ccccc34)n[nH]c2=S)cc1,8.59
8,CCC(C)(C)NC(=O)C(c1ccc(OC)cc1)N(C(=O)CCC(=O)Nc1cc(C)on1)c1cccc(OC)c1 (stereo not drawn),1.47
9,COC(=O)C1CCN(CC(=O)Nc2cc(Cl)ccc2OC)CC1,-19
10,CN1CCN(CCCNC(=O)Cn2ncc3c4ccccc4n(C)c3c2=O)CC1,12
11,Br.CC(C)Cc1ccc(C2=CSC3=NCCN23)cc1,-70.5
12,O=C(CC1OC(=O)c2ccccc21)Nc1cc(Cl)ccc1N1CCCC1 (stereo not drawn),-8.18
13,CCn1c(SCC(=O)Nc2cc(C)on2)nnc1-c1ccco1,-4.87
14,C=CCn1c(SCC(=O)O)nnc1-c1cccc(Cl)c1,4.71
15,O=C(C1CCCN(S(=O)(=O)c2cccs2)C1)N1CCC(N2CCCCC2)CC1 (stereo not drawn),-61.7
16,CN(C)CCCNc1ccc(-c2cc(Nc3cccc(Cl)c3)ncn2)cn1,-58.4
17,Cc1cccc(NC(=S)N2CCN(Cc3ccccc3)CC2)c1C,-13.2
18,Cc1nc2ccc(P(=O)(O)O)cc2s1,16.2
19,Cc1ccc(-c2nc(NC(=O)CSc3nnc4scc(-c5ccccc5)n34)ns2)cc1,-1.19
20,COc1ccc(C(=O)N2CCOCC2)cc1S(=O)(=O)N1CCC(C)CC1,-9.4
21,COc1ccc(O[C@H]2C=C[C@@H](c3ccccc3)O[C@@H]2CO/N=C/C[C@@H]2C=C[C@H](OC(C)=O)[C@@H](COC(C)=O)O2)cc1,-9.17
22,Cc1cc(OCc2cc(C(=O)NCCN3CCCCC3CO)no2)cc(C)c1Cl (stereo not drawn),-65.8

row,Structure (SMILES),"hERG current change (%, negative = inhibition) at 10uM [%]"
1,COc1ccccc1N1CCN(CC(O)c2ccc3cc[nH]c3c2)CC1 (stereo not drawn),-69.3
2,Cn1c(=O)c2c(nc(CN3CCN(C(=O)c4ccco4)CC3)n2CC(N)=O)n(C)c1=O,24.4
3,O=C(NNC(=O)C1CC(=O)N(Cc2ccccc2)C1)c1ccc(F)cc1 (stereo not drawn),2.46
4,CC(C)n1cnc2c(NCc3ccccc3)nc(NCc3ccccc3)nc21,0.281
5,Cc1ccc(C2=NN(C(=O)c3cccs3)C(c3ccccc3O)C2)cc1 (stereo not drawn),34
6,CC(C)(CO)CN1CCC(n2nccc2NC(=O)C2CCCC2)CC1,11.4
7,Cc1cc(C)c[n+](CC(=O)c2ccc(-c3ccccc3)cc2)c1.[Br-],-45.3
8,CC(Sc1nc2ccccc2c(=O)n1Cc1ccco1)C(=O)c1ccccc1 (stereo not drawn),-53.9
9,Cc1nn(C)cc1CN1CCC(n2nccc2NC(=O)CCCc2ccccc2)CC1,-3.27
10,COc1ccc(OC)c(-c2nn(-c3ccccc3)cc2C(=O)NCC2CCCO2)c1 (stereo not drawn),2.13
11,CS(=O)(=O)N1CCC(Oc2cccc(C(=O)NCCCC3CCCC3)c2)CC1,-30.3
12,O=C1CC(c2ccccc2)CC(O)=C1C=NCCN1CCN(C(=O)Cc2ccccc2)CC1 (stereo not drawn),-53
13,Cc1ccc2c(c1)cc(CN(Cc1ccc3c(c1)OCO3)C(=O)c1ccccc1)c1nnnn12,-11.5
14,O=C(N/N=C/c1c(O)n(CCC2=CCCCC2)c(=S)[nH]c1=O)c1ccccc1,7.94
15,CCOc1cc(/C=N/NC(=O)N/N=C/c2ccc(O)c(OCC)c2)ccc1O,-10.1
16,O=CNc1ccc(OP(=O)(Oc2ccccc2)Oc2ccccc2)cc1,-61.7
17,CCOc1ccc(Cn2nnc(C(=O)NCc3ccc(OC)cc3)c2N)cc1,6.41
18,O=C(CNC(=O)c1cccs1)NCCN1CCN(c2ccccc2F)CC1,-35.3
19,CN(C)S(=O)(=O)c1ccc(N=Cc2c(C(F)(F)F)[nH][nH]c2=O)cc1,23
20,Cc1ccc(NC(=O)[C@@H]2CCCN2C(=O)c2cccs2)cc1S(=O)(=O)N1CCCCC1,-63.9
21,O=c1c2c(nc3nc(NCc4ccc(Cl)cc4)[nH]n13)CCC2,23.2
22,CCOc1ccc(S(=O)(=O)Nc2cccc(C(=O)NCC(c3ccccc3)N(C)C)c2)cc1 (stereo not drawn),-12

row,Structure (SMILES),"hERG current change (%, negative = inhibition) at 10uM [%]"
1,CCOc1ccc(CN2CCN(Cc3cnc(-c4ccccc4)s3)CC2CCO)cc1 (stereo not drawn),-90.7
2,COc1ccc(Cl)cc1C(=O)C1CCCN(Cc2cnc(N3CCOCC3)s2)C1 (stereo not drawn),-57.6
3,Cc1cccnc1CN1CCN(Cc2nc(C(c3ccccc3)c3ccccc3)no2)CC1,-56.2
4,Cc1ccccc1NC(=O)c1oc(=O)c2ccccc2c1-c1ccccc1,-1.57
5,CC(C)c1ccc(NC2CCCN(C(=O)c3cnc4ccccn4c3=O)C2)cc1 (stereo not drawn),12
6,CC(C)C(CCNCc1ccccn1)c1ccc(Cl)cc1 (stereo not drawn),-41.6
7,Cc1c(C(=O)OCC(=O)N(C)CC(=O)Nc2ccc(F)cc2)oc2ccccc12,14.3
8,CCOC(=O)C1=c2/c(=C/c3ccncc3)c(N)c(C(=O)OC)n2C(=O)C(c2ccncc2)S1 (stereo not drawn),1.36
9,CCOC(=O)C1(CCc2ccccc2)CCN(Cc2ccc3c(c2)OCCO3)CC1,-84.4
10,CCOC(=O)c1c(C)c(C(=O)NCCN2CCOCC2)c(C)n1C,15.1
11,O=C(Nc1sc2c(c1C(=O)N1CCOCC1)CCCCC2)c1cccnc1,17
12,CC(C)CCNC(=O)[C@H](CSCc1ccccc1)N1Cc2ccccc2C1=O,-61
13,CCOC(=O)c1c(CSc2ccccc2)n(C)c2ccc(O)c(CN3CCN(C)CC3)c12,-22.6
14,COc1cc(CCC(=O)N2CCN(c3ccc([N+](=O)[O-])cc3)CC2)cc(OC)c1OC,-78.4
15,C=CCn1c(SCC(=O)NCCc2ccccc2)nc2c([nH]c3ccccc32)c1=O,-3.29
16,COc1cc(OC)cc(C(=O)N2CCN(C(=O)c3cccc(F)c3)CC2)c1,-3.19
17,O=C(NCC(=O)N1CCN(S(=O)(=O)c2ccccc2)CC1)c1ccc2ccccc2c1,-53.5
18,CCOC(=O)Cc1csc(NC(=O)Cc2cccs2)n1,6.28
19,CC(C)N1CC(C(=O)Nc2ccc(Br)c(Cl)c2)CC1=O (stereo not drawn),-2.34
20,FC(F)(F)c1nnc2ccc(NCc3ccccc3)nn12,8.9
21,CCOC(=O)C1CCCN(Cc2cc(=O)oc3cc(C)ccc23)C1 (stereo not drawn),-13.6
22,Cc1ccc(N/C(N)=N/c2nc(C)cc(N3CCCCC3)n2)c(C)c1,-83

row,Structure (SMILES),"hERG current change (%, negative = inhibition) at 10uM [%]"
1,CC(Oc1ccc(Br)cc1)C(=O)NNC(=O)CCN1CCN(c2ccccc2)CC1 (stereo not drawn),-61.9
2,Cc1ccccc1C(=O)Nc1ccnn1C1CCN(C2CCSCC2)CC1,-49.5
3,N=c1c2c(ncn1CCN1CCOCC1)Oc1cc(O)ccc1C2c1ccccc1 (stereo not drawn),-42.9
4,CCn1c(SCC(=O)N2CCCCC2)nc2c1c(=O)n(C)c(=O)n2C,14.3
5,O=C(Nc1ccc(OC(F)F)c(Cl)c1)[C@@H]1CCCN1C(=O)c1cccs1,-74.3
6,Cc1ccc(NC(=S)N/N=C/c2ccc([N+](=O)[O-])s2)cc1,-3.04
7,O=C(NC(=S)N1CCN(C/C=C/c2ccccc2)CC1)c1ccco1,-35
8,CCCCn1c(CNC(C)=O)nc2ccccc21,3.5
9,CC(C)NC(=S)N/N=C1\CCCc2ccccc21,10.4
10,CCN(CC)C(=O)N1CCN(C)CC1.O=C(O)CC(O)(CC(=O)O)C(=O)O,23.2
11,Cc1nc2c(ccc3nc(NC(=O)c4ccc(S(=O)(=O)N(C)C)cc4)sc32)s1,15.2
12,Cc1c(C(C)O)nnn1-c1nonc1N (stereo not drawn),-2.42
13,CCOC(=O)N/N=C(\C)c1ccc(Oc2ncccn2)cc1,17.1
14,O=C(CCCOc1ccc(Cl)cc1)NCCc1ccccc1,5.77
15,CC(C)Oc1cccc(C(=O)C2CCCN(C3CCOCC3)C2)c1 (stereo not drawn),-10.5
16,Cc1ccc(C2(C)NC(=O)N(CC(=O)N(Cc3ccccc3)C(C)(C)C)C2=O)cc1 (stereo not drawn),-1.1
17,Cc1nc2ccccc2n1CCOc1ccc(F)cc1,-19.8
18,CN1C[C@@H]2C(c3ccccc3)C3(c4ccc(C#N)cc4)CC2(C3)[C@H]1c1ccccc1 (stereo partly drawn),-32.5
19,O=[N+]([O-])c1ccc(-c2cn(-c3ccccc3F)c(=S)[nH]2)cc1,-3.28
20,Cc1ccsc1C(=O)C1CCCN(Cc2cccn2-c2ccccn2)C1 (stereo not drawn),-75.8
21,COc1cc(CNC2CCCC2)c(Br)cc1OCc1ccccc1.Cl,-72.1
